Data as given in PubChem BioAssay (Tox21).
Results filed as inconclusive are left out. Active and inactive are the calls of the source. Unless noted, calls follow the shape of the dose curve; as a rule, active = well fitted curve in the direction sought with a large enough effect in the repeat runs; inconclusive = weak or mixed curves; inactive = no such curve, though single readings can be large; an effect the other way counts as inactive or inconclusive.

What was measured:
[1] = qHTS assay to test for compound auto fluorescence at 535 nm (green) in HEK293 cells (AID 720680)
[2] = qHTS assay to test for compound auto fluorescence at 460 nm (blue) in HEK293 cell free culture (AID 720681)
Method in brief: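 Test compounds were pinned into cell-free culture medium (DMEM with 10% FBS) and fluorescence was read directly at Ex/Em 405/460 nm. Signals were expressed as fluorescence equivalents of triamterene, with DMSO vehicle as control.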

[3] = qHTS assay to test for compound auto fluorescence at 535 nm (green) in HEK293 cell free culture (AID 720682)
Method in brief: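 Measurement is a direct plate read of green fluorescence (485 nm in, 535 nm out) after compound addition to serum-supplemented DMEM lacking cells, with fluorescein used to express intensities.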

[4] = qHTS assay to test for compound auto fluorescence at 590 nm (red) in HEK293 cell free culture (AID 720683)
Method in brief: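 Tox21 10K library compounds were pinned into cell-free DMEM with 10% FBS and fluorescence was read at excitation 540 nm. Activity is expressed as Rose Bengal sodium equivalency.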

[5] = qHTS assay to test for compound auto fluorescence at 590 nm (red) in HepG2 cell free culture (AID 720684)
Method in brief: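 Ex 540 / Em 590 nm read of compound in cell-free MEM (10% FBS). Rose Bengal sodium reference.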

[6] = qHTS assay to test for compound auto fluorescence at 460 nm (blue) in HepG2 cell free culture (AID 720685)
Method in brief: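 Cell-free plates of MEM plus 10% FBS received 23 nL compound or DMSO vehicle; blue-channel (405/460 nm) intensity scored against triamterene as reference fluorophore.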

[7] = qHTS assay to test for compound auto fluorescence at 535 nm (green) in HepG2 cell free culture (AID 720686)
[8] = qHTS assay to test for compound auto fluorescence at 460 nm (blue) in HepG2 cells (AID 720687)
Method in brief: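 Cells (2,000/well in MEM with 10% FBS) attached overnight at 37 C, then were exposed to compound or DMSO for 1 hr at 37 C, 5% CO2. Fluorescence read at Ex/Em 405/460 nm, expressed as triamterene-equivalent signal.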

[9] = biological target: Glucocorticoid receptor (Homo sapiens) (UniProt P04150); assay: qHTS assay to identify small molecule agonists of the glucocorticoid receptor (GR) signaling pathway (AID 720691; active = well fitted activation curve with a large enough effect in the signal ratio in the repeat runs, not every such curve was filed as active; the % refers to the signal ratio)
Glucocorticoid receptor (Homo sapiens), sequence (P04150 whole entry, looked up): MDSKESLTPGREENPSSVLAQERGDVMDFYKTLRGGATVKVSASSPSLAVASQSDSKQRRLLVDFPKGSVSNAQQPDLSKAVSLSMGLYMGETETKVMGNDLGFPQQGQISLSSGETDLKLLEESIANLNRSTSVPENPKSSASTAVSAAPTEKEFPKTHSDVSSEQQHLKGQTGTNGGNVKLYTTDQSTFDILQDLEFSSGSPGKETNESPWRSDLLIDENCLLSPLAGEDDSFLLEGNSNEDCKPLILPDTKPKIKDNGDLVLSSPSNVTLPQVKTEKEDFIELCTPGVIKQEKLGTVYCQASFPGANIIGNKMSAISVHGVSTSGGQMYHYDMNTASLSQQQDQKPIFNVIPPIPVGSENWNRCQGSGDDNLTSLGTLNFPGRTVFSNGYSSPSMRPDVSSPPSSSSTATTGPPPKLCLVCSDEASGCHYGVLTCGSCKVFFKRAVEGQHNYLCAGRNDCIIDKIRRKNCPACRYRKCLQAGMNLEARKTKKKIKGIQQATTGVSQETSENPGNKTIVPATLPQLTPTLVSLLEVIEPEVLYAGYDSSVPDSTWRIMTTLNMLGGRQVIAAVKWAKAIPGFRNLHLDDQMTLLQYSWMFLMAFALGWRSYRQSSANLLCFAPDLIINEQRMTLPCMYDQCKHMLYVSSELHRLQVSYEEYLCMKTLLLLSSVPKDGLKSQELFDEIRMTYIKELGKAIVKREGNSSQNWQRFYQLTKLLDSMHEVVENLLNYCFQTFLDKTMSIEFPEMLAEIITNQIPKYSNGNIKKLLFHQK
Method in brief: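 Compounds in DMSO, alongside positive controls, were added to GR-bla HeLa reporter cells and incubated 18 h at 37 C; GRE-driven beta-lactamase was detected by fluorescence after 2 h with FRET substrate at room temperature.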

[10] = biological target: Glucocorticoid receptor (Homo sapiens) (UniProt P04150); assay: qHTS assay to identify small molecule antagonists of the glucocorticoid receptor (GR) signaling pathway (AID 720692; active = well fitted inhibition curve with a large enough effect in the signal ratio in the repeat runs, not every such curve was filed as active; the % refers to the signal ratio)
Method in brief: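 In a 1536-well cell format, compounds were added 4 h after seeding GR-bla HeLa cells, together with dexamethasone at 5 nM final; reporter activity was measured by FRET-substrate fluorescence following 18 h at 37 C.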

[11] = qHTS assay for identifying genotoxic compounds that show differential cytotoxicity against isogenic chicken DT40 cell lines with known DNA damage response pathways - wild type cell line (AID 743012); also: nearly all actives have a fitted effect of over 60% in size
Method in brief: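 Viability of DNA repair-proficient chicken DT40 cells was assessed by CellTiter-Glo luminescence following 40 h compound exposure at 37 C/5% CO2.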

[12] = qHTS assay for identifying genotoxic compounds that show differential cytotoxicity against isogenic chicken DT40 cell lines with known DNA damage response pathways - Rad54/Ku70 mutant cell line (AID 743015); also: nearly all actives have a fitted effect of over 60% in size
[13] = qHTS assay to identify small molecule antagonists of the androgen receptor (AR) signaling pathway - cell viability counter screen (AID 743033; also: nearly all actives have a fitted effect of over 45% in size)
[14] = qHTS assay to identify small molecule antagonists of the androgen receptor (AR) signaling pathway using the MDA cell line - cell viability counter screen (AID 743041; also: nearly all actives have a fitted effect of over 45% in size)
Method in brief: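 In this qHTS counter assay, fluorescence intensity after CellTiter-Fluor addition indicated viability of MDA-kb2 AR-luc cells given compounds and R1881 for 16 h at 37C.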

[15] = qHTS assay to identify small molecule antagonists of the glucocorticoid receptor (GR) signaling pathway - cell viability counter screen (AID 720693); also: nearly all actives have a fitted effect of over 55% in size
[16] = qHTS assay for identifying genotoxic compounds that show differential cytotoxicity against isogenic chicken DT40 cell lines with known DNA damage response pathways - Rev3 mutant cell line (AID 743014); also: nearly all actives have a fitted effect of over 55% in size
[17] = biological target: Androgen receptor (Homo sapiens) (UniProt P10275); assay: qHTS assay to identify small molecule agonists of the androgen receptor (AR) signaling pathway (AID 743036; active = well fitted activation curve with a large enough effect in the signal ratio in the repeat runs, with a control signal flat, not every such curve was filed as active; the % refers to the signal ratio)
Androgen receptor (Homo sapiens), sequence (P10275 whole entry, looked up): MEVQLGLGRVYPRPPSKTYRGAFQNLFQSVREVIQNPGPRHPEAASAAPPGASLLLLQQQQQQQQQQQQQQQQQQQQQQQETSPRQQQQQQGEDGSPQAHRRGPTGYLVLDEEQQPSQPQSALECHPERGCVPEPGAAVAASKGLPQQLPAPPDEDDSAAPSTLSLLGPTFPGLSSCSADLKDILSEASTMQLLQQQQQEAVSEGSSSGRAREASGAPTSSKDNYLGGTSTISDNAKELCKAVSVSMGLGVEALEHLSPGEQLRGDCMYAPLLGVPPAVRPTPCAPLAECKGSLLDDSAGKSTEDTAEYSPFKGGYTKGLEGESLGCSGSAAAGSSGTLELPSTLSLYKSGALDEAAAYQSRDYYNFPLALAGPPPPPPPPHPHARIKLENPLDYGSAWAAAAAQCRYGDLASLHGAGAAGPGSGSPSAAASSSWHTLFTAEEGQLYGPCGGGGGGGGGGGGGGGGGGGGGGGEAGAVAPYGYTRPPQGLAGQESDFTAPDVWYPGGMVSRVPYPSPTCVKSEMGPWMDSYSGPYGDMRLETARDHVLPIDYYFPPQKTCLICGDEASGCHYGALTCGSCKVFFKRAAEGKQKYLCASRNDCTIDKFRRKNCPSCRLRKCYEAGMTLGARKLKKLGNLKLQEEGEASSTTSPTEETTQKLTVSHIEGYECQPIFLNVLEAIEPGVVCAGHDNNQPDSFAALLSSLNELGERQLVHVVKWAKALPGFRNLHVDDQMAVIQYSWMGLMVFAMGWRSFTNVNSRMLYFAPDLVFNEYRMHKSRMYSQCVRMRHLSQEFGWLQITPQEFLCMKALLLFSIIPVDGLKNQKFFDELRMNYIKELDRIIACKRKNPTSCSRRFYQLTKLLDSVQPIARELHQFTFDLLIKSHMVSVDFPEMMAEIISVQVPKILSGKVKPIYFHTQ
Method in brief: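 Beta-lactamase under UAS control, stably integrated in HEK293 GripTite cells, reports receptor activation. After 16 h compound treatment, cells received FRET substrate for 2 h at room temperature before fluorescence reading.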

[18] = biological target: Androgen receptor (Homo sapiens) (UniProt P10275); assay: qHTS assay to identify small molecule agonists of the androgen receptor (AR) signaling pathway using the MDA cell line (AID 743040; also: nearly all actives have a fitted effect of over 20% in size)
Method in brief: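 Cell-based luciferase reporter: MDA-kb2, MMTV promoter (AR + GR response elements). 16 h compound exposure at 37C; ONE-Glo, 30 min RT, luminescence.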

[19] = biological target: Androgen receptor (Homo sapiens) (UniProt P10275); assay: qHTS assay to identify small molecule antagonists of the androgen receptor (AR) signaling pathway using the MDA cell line (AID 743042; also: nearly all actives have a fitted effect of over 55% in size)
Method in brief: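 MDA-kb2 cells (human breast carcinoma, stably carrying an MMTV-luciferase reporter responsive to AR and GR) were plated at 3,000 cells/well and preincubated 5 hr at 37C, then given compound plus R1881 agonist for 16 h. ONE-Glo luminescence was read.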

[20] = biological target: Androgen receptor (Homo sapiens) (UniProt P10275); assay: qHTS assay to identify small molecule antagonists of the androgen receptor (AR) signaling pathway (AID 743035; active = well fitted inhibition curve with a large enough effect in the signal ratio in the repeat runs, not every such curve was filed as active; the % refers to the signal ratio)
Method in brief: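 Reporter HEK293 cells were exposed to compounds and R1881 overnight (16 h, 37C); beta-lactamase activity was then quantified by FRET fluorescence.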
% is scaled to controls: 0 for no effect and ±100 for the full control effect.

CNS(=O)(=O)CCc1ccc2[nH]cc(C3CCN(C)CC3)c2c1
inactive: outcome [1] | outcome [2] | outcome [3] | outcome [4] | outcome [5] | outcome [6] | outcome [7] | outcome [8] | Potency [9] | outcome [10] | Potency [11] | Potency [12] | Potency [13] | Potency [14]

CC(=C(CCOC(=O)C(C)C)SSC(CCOC(=O)C(C)C)=C(C)N(C=O)Cc1cnc(C)nc1N)N(C=O)Cc1cnc(C)nc1N
inactive: outcome [1] | outcome [2] | outcome [3] | outcome [4] | outcome [5] | outcome [6] | outcome [7] | outcome [8] | Potency [9] | outcome [15] | Potency [11] | Potency [12] | Potency [13] | Potency [14]

Cc1c(I)c(=O)n(-c2ccccc2)n1C
inactive: outcome [1] | outcome [2] | outcome [3] | outcome [4] | outcome [5] | outcome [6] | outcome [7] | outcome [8] | Potency [9] | Potency [11] | Potency [16] | Potency [12] | Potency [13] | Potency [14]

CCN(CC)CC(=O)Nc1c(C)cccc1C
inactive: outcome [1] | outcome [2] | outcome [3] | outcome [4] | outcome [5] | outcome [6] | outcome [7] | outcome [8] | Potency [9] | outcome [15] | Potency [12] | outcome [17] | outcome [18] | Potency [14] | Potency [19]

C[C@H](N)[C@H](O)c1cccc(O)c1
inactive: fluorescence, % of fluorescein [1] 0.0113% [at 18.6 µM] | fluorescence, % of fluorescent control [2] 2.08% [at 18.6 µM] | activity change [3] 0.048% [at 18.6 µM] | fluorescence, % of fluorescent control [4] 0.0224% [at 18.6 µM] | fluorescence, % of Rose Bengal [5] -0.249% [at 18.6 µM] | fluorescence, % of fluorescent control [6] 1.92% [at 18.6 µM] | fluorescence, % of fluorescein control [7] 0.027% [at 18.6 µM] | fluorescence, % of fluorescent control [8] 1.56% [at 18.6 µM] | Potency [9] | outcome [10] | Potency [11] | Potency [16] | Potency [12] | Potency [13] | Potency [14]

CN1C(C)(C)CCCC1(C)C
inactive: outcome [1] | outcome [2] | outcome [3] | outcome [4] | outcome [5] | outcome [6] | outcome [7] | outcome [8] | Potency [9] | outcome [15] | Potency [11] | Potency [16] | Potency [12] | Potency [13] | Potency [14]

CNC(=O)[C@H]1O[C@@H](n2cnc3c(NCc4cc(Cl)ccc4OCc4cc(C)no4)ncnc32)[C@H](O)[C@@H]1N
inactive: outcome [1] | outcome [2] | outcome [3] | outcome [4] | outcome [5] | outcome [6] | outcome [7] | outcome [8] | Potency [9] | outcome [15] | Potency [16] | Potency [13] | Potency [20] | outcome [17] | outcome [18] | Potency [14] | Potency [19]

C[Si](C)=O
inactive: fluorescence, % of fluorescein [1] 0.04% [at 9.17 µM] | fluorescence, % of fluorescent control [2] -0.225% [at 9.17 µM] | activity change [3] -0.0646% [at 9.17 µM] | fluorescence, % of fluorescent control [4] -0.414% [at 9.17 µM] | fluorescence, % of Rose Bengal [5] -0.0951% [at 9.17 µM] | fluorescence, % of fluorescent control [6] -0.0659% [at 9.17 µM] | fluorescence, % of fluorescein control [7] 0.113% [at 9.17 µM] | fluorescence, % of fluorescent control [8] -0.132% [at 9.17 µM] | activation [9] 1.09% [at 6.9 µM] | viability change, negative = cytotoxic [15] -9.5% [at 7.04 µM] | activity change, negative = cytotoxicity [11] 12.9% [at 8.52 µM] | activity, negative = cytotoxicity [16] -9.66% [at 8.53 µM] | activity change, negative = cytotoxicity [12] 1.94% [at 8.55 µM] | activity change, negative = cytotoxicity [13] 2.74% [at 7.04 µM] | viability change, negative = cytotoxic [14] -9.84% [at 8.47 µM]
